These results are taken from PubChem BioAssay (NCI).

Test systems include SK-MEL-2 melanoma; EKVX NSCLC; SN12C renal; UO-31 renal; TK-10 renal; ACHN renal; CAKI-1 renal; A498 renal; CCRF-CEM leukemia; MOLT-4 leukemia; RPMI-8226 leukemia; OVCAR-8 ovarian; OVCAR-5 ovarian; OVCAR-4 ovarian; SK-OV-3 ovarian; IGROV1 ovarian; HS 578T breast; NCI/ADR-RES ovarian; OVCAR-3 ovarian.
Holding throughout (test): NCI-60 one-dose screen, 48 h (100 = growth as untreated, 0 = no growth, -100 = all killed)
Common to all, as to conditions: 10 µM unless noted

SMILES strings stand for the structures. The panel holds about 83,000 compounds, 20% with a hit somewhere; the sample as a whole holds those more often.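 The endpoint reported here, percent growth, reads 100 for growth as untreated, 0 for no net growth and -100 for all cells dead.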 Unmarked numbers belong to inactive results. Activity calls are given as the source filed them. The calls were made as follows: active = growth percent below 10; inactive = the rest.

For `N#Cc1c(-c2ccc(Cl)cc2)nc2c(c(-c3ccccc3)nn2-c2ccccc2)c1-c1ccc(O)cc1`, the growth in the assay on SK-MEL-2 melanoma is 74.5%; in the assay with EKVX NSCLC it was 67.8%; with SN12C renal, -18.4% (active); with UO-31 renal, 30.5%; with TK-10 renal it was 17.2%; in the assay with ACHN renal, 56%. Moreover, the growth in the assay with CAKI-1 renal was 40.2%; in the assay on A498 renal, 79.3%; in the assay with CCRF-CEM leukemia it was 27%; in the assay with MOLT-4 leukemia, 24.3%; in the assay with RPMI-8226 leukemia it was 17.9%; in the assay with OVCAR-8 ovarian it was 49.9%. Further, the growth was 84% in the assay with OVCAR-5 ovarian; 64.7% with OVCAR-4 ovarian; 96.9% in the assay with SK-OV-3 ovarian; 69.8% with IGROV1 ovarian; 26.5% in the assay on HS 578T breast; 57.9% with NCI/ADR-RES ovarian.
Consider `COc1cc(C(=O)/C=C/c2sc(Cl)nc2Cl)cc(OC)c1OC`, for which the growth in the assay on SK-MEL-2 melanoma is 82.7%; in the assay with EKVX NSCLC, 55.6%; with SN12C renal it was 7.55% (active); in the assay with UO-31 renal it was 67.2%; in the assay on TK-10 renal, 94.3%; in the assay on ACHN renal, -94.7% (active). Further, the growth in the assay with CAKI-1 renal was 37.1%; in the assay on A498 renal it was 89.9%; in the assay with CCRF-CEM leukemia, 10.9%; in the assay on MOLT-4 leukemia, 23.2%; with RPMI-8226 leukemia, -38% (active); in the assay on OVCAR-8 ovarian it was 33.6%. Also, the growth in the assay with OVCAR-5 ovarian was 77.1%; in the assay on OVCAR-4 ovarian, 57.2%; in the assay with SK-OV-3 ovarian, 97.7%; in the assay on IGROV1 ovarian, 25.5%; with HS 578T breast it was 71.3%; in the assay on NCI/ADR-RES ovarian, 76.3%.
In the case of `Cc1ccc(/C=C2\Oc3ccc(O)c(O)c3C2=O)cc1`, the growth with SK-MEL-2 melanoma is 87.6%; in the assay on EKVX NSCLC it was 19.7%; in the assay with SN12C renal it was 62.8%; with UO-31 renal, 13.5%; with TK-10 renal, 98%; with ACHN renal, 29.1%. The growth was 34.4% in the assay on CAKI-1 renal; 70.2% in the assay on A498 renal; 15.6% in the assay on CCRF-CEM leukemia; 29.6% in the assay with MOLT-4 leukemia; 51.1% in the assay on RPMI-8226 leukemia; 44.5% in the assay on OVCAR-8 ovarian. Moreover, the growth in the assay on OVCAR-5 ovarian was 68.5%; in the assay on OVCAR-4 ovarian it was 43.7%; with SK-OV-3 ovarian, 63.6%; in the assay with IGROV1 ovarian, 38.1%; with OVCAR-3 ovarian, 11.7%; with HS 578T breast, 62.5%. In addition, the growth in the assay on NCI/ADR-RES ovarian is 45.1%.
As to `Cn1cc(C(=O)c2nc(-c3cn(C)c4ccc(F)cc34)no2)c2cc(F)ccc21`, the growth is 102% in the assay with SK-MEL-2 melanoma; 107% in the assay with EKVX NSCLC; 91.9% in the assay with SN12C renal; 63% in the assay on UO-31 renal; 108% in the assay with TK-10 renal; 94.1% in the assay with ACHN renal. Besides, the growth in the assay with CAKI-1 renal was 88.9%; in the assay with A498 renal it was 113%; in the assay with CCRF-CEM leukemia, 92%; with MOLT-4 leukemia, 99.6%; in the assay on RPMI-8226 leukemia, 91.1%; with OVCAR-8 ovarian it was 95.5%. In addition, the growth was 85.9% in the assay on OVCAR-5 ovarian; 90.8% in the assay with OVCAR-4 ovarian; 81% in the assay on SK-OV-3 ovarian; 77.8% with IGROV1 ovarian; 98.4% in the assay on OVCAR-3 ovarian; 87% in the assay on HS 578T breast. The growth with NCI/ADR-RES ovarian is 102%.
Consider `C#C[C@]1(O)CC[C@H]2[C@@H]3CC=C4c5sc(Nc6cc(F)ccc6F)nc5CC[C@]4(C)[C@H]3CC[C@@]21C`, for which the growth with SK-MEL-2 melanoma was -6.68% (active); in the assay on EKVX NSCLC it was 23.9%; in the assay with SN12C renal, -43.1% (active); in the assay with UO-31 renal, -98.3% (active); in the assay on TK-10 renal it was 18.5%; with ACHN renal, -68.2% (active). The growth in the assay on CAKI-1 renal is -31.5% (active); in the assay with A498 renal it was -13.4% (active); with CCRF-CEM leukemia, 4.58% (active); with MOLT-4 leukemia it was 6.12% (active); in the assay with RPMI-8226 leukemia, -28.3% (active); in the assay with OVCAR-8 ovarian, 18.4%. Moreover, the growth with OVCAR-5 ovarian is 2.88% (active); in the assay with OVCAR-4 ovarian it was 23%; in the assay on SK-OV-3 ovarian it was -1.09% (active); in the assay with IGROV1 ovarian, -33.5% (active); in the assay with OVCAR-3 ovarian, -22.7% (active); in the assay on HS 578T breast, -10.8% (active). Further, the growth with NCI/ADR-RES ovarian was 7.49% (active).
Turning to `Cc1cc(=O)oc2cc(OC(=O)N3CCN(C)CC3)ccc12`, the growth in the assay on SK-MEL-2 melanoma is 116%; with EKVX NSCLC, 99.2%; with SN12C renal, 97.9%; with UO-31 renal, 85.3%; in the assay on TK-10 renal it was 125%; with ACHN renal, 96.6%. The growth with CAKI-1 renal was 89.7%; with A498 renal it was 105%; in the assay on CCRF-CEM leukemia it was 104%; with MOLT-4 leukemia, 97.7%; with RPMI-8226 leukemia, 108%; in the assay on OVCAR-8 ovarian it was 103%. In addition, the growth with OVCAR-5 ovarian is 98.7%; in the assay with OVCAR-4 ovarian, 104%; in the assay with SK-OV-3 ovarian it was 110%; with IGROV1 ovarian, 110%; in the assay with OVCAR-3 ovarian, 106%; in the assay with HS 578T breast, 99.4%. Further, the growth in the assay with NCI/ADR-RES ovarian is 104%.
Consider `CC(=O)CC(c1ccccc1)c1c(C)[nH]c2ccccc12` (centres undefined), for which the growth was 105% in the assay on SK-MEL-2 melanoma; 85.9% with EKVX NSCLC; 94% with SN12C renal; 72.6% in the assay with UO-31 renal; 117% in the assay with TK-10 renal; 92.8% with ACHN renal. Moreover, the growth with CAKI-1 renal was 77.8%; with A498 renal, 88.1%; in the assay on CCRF-CEM leukemia, 101%; in the assay on MOLT-4 leukemia, 95%; in the assay on RPMI-8226 leukemia, 94.4%; with OVCAR-8 ovarian, 97.4%. The growth in the assay on OVCAR-5 ovarian was 94.2%; with OVCAR-4 ovarian, 100%; in the assay on SK-OV-3 ovarian it was 104%; in the assay with IGROV1 ovarian, 91.5%; in the assay on OVCAR-3 ovarian, 95.9%; with HS 578T breast, 84.6%. Also, the growth in the assay on NCI/ADR-RES ovarian is 93.6%.
As for `COc1cccc(-c2nn(-c3ccccc3)cc2-c2ccnc(N3CCOCC3)c2)c1`, the growth with SK-MEL-2 melanoma is 96.7%; with EKVX NSCLC, 82.2%; in the assay with SN12C renal it was 98%; in the assay on UO-31 renal, 66.2%; with TK-10 renal, 92%; with ACHN renal it was 84.3%. The growth in the assay with CAKI-1 renal is 81.4%; in the assay on A498 renal, 71.7%; with CCRF-CEM leukemia, 97.8%; in the assay with MOLT-4 leukemia, 59.2%; with RPMI-8226 leukemia, 67.9%; with OVCAR-8 ovarian it was 96.6%. In addition, the growth in the assay with OVCAR-5 ovarian was 94.7%; in the assay with OVCAR-4 ovarian it was 84.2%; with SK-OV-3 ovarian it was 87.9%; with IGROV1 ovarian, 79.5%; in the assay on HS 578T breast it was 115%; in the assay on NCI/ADR-RES ovarian, 77.5%.
